Measurements as given in ChEMBL document CHEMBL3433997, “St. Jude Leishmania screening dataset” (2016).

What follows are molecules tested against Solute carrier family 2, facilitated glucose transporter member 1 (Homo sapiens) (UniProt P11166) (assay: ST_JUDE_LEISH: Cytotoxicity at 2uM final concentration against transgenic Leishmania Mexicana promastigotes LmGLUT1 that are glucose transport deficient and complemented with the human glucose transporter GLUT1. Activity is measured by DNA content using SYBR green in vitro).
Sequence of Solute carrier family 2, facilitated glucose transporter member 1 (Homo sapiens) (P11166 whole entry): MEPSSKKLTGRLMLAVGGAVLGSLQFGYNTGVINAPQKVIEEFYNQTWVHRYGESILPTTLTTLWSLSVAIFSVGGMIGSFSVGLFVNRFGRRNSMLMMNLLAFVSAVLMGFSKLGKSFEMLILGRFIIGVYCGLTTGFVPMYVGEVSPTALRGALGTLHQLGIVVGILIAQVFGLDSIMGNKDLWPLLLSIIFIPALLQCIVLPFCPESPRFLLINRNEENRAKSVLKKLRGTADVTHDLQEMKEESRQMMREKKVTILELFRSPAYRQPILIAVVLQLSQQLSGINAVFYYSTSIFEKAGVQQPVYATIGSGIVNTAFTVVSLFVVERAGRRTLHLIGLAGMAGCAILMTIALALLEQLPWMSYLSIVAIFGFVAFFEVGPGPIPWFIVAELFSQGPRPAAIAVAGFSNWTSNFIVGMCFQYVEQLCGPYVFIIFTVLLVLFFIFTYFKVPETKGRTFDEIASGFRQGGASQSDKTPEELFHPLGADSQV
Format: functional

SMILES | inhibition [%]
O=C(NCC1CCN(Cc2ccc3c(c2)OCCO3)C1)c1cc(-c2ccccc2F)cs1 (stereo unspecified) | 4.88
COc1ccc(CNC2Cc3ccccc3C2)cc1-c1ccc(S(=O)(=O)NCc2ccccc2)s1 | 6.85
Cc1cc(N)c2cc(NC(=O)/C=C/c3ccccc3Cl)ccc2n1 | -4.75
CCCCCCN1CCN(Cc2cccc(NC(=O)c3cc4ccccc4o3)c2)CC1 | 1.59
O=C(CC1NC(=O)c2ccccc21)Nc1ccc(-c2ccc(-c3nc4cc(C(F)(F)F)ccc4[nH]3)cc2)cc1 (stereo unspecified) | 4.68
c1ccc(CNCc2cccc(-c3cccc(-c4nc5ccccc5[nH]4)c3)c2)cc1 | 4.44
CN(C)CCNc1ncnc2c1[nH]c1ccc(Br)cc12 | 1.62
CCc1cn2c3c(cc(C(=O)N[C@@H](Cc4cc(F)cc(F)c4)[C@H](O)CNC4CC4)cc13)N(C)S(=O)(=O)CC2 | 3.44
COc1ccc(NC(=O)[C@H](CC(C)C)Nc2cc(C)nc(NCc3cccc(C)c3)n2)cc1 | 9.89
O=C(Nc1cc(C(F)(F)F)ccc1Cl)c1ccc(Cn2cc(Br)cn2)cc1 | 1.23
CN1CCC(NCc2ccc(-c3ccc(C(F)(F)F)cc3)cc2)CC1 | -0.71
CC(C)CN(C)c1ncnc2c1nc(-c1cncc(C#N)c1)n2CCNCc1ccccc1 | 3.34
Cc1[nH]c(C)c(-c2ccc(OCc3ccc(OC(F)(F)F)cc3)nc2)c(=O)c1Cl | 13.3
CCc1c(CCNCCCCCCNCCc2ccc(Br)cc2)ccc(O)c1O | -0.07
CC(C)CCN1CCC(Oc2ccc(NC(=O)c3ccc4ncccc4c3)cc2Cl)C1 (stereo unspecified) | 1.24
CC(C)CNCc1ccc(-c2ccccc2CN(C(=O)NCCc2ccccc2)C2CCN(Cc3ccccc3)CC2)cc1 | 1.25
